# From PubChem
# TrxR1 inh – rat TrxR1 inhibition; Potency, µM (series often up to 114 µM), most hits filed as inhibitors; actives 1% (n = 390,000); O89049; recombinant rTrxR1, NADPH fluorescence consumption, selenite substrate; note: nearly all actives have a fitted effect of over 65% in size
# Target sequence (O89049 whole entry, looked up): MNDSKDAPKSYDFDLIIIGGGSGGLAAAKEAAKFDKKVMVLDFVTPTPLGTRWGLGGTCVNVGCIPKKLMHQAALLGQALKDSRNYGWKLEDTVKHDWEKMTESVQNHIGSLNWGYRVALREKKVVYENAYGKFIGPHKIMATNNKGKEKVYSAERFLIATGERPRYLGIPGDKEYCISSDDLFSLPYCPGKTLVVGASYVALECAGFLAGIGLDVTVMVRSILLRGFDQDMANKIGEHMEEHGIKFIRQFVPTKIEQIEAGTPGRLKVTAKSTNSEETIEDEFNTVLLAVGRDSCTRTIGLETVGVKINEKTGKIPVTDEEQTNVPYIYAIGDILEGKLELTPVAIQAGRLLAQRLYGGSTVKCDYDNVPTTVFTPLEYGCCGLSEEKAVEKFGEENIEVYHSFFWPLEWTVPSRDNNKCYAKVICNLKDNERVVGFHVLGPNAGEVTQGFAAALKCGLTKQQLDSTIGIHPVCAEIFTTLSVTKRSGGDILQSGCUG
#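 Rat TrxR1 (90 nM in the dispensed reagent) was pre-reduced with 400 uM NADPH for 5 min at room temperature, then incubated with compound for 15 min. After 400 uM selenite was added, NADPH fluorescence (Ex 340/Em 450 nm) was followed for 8 min.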
# VDR inhibitor – inhibitors of human vitamin D receptor | P11473 | VDR-SRC2-3 peptide fluorescence polarization, 2 h | Potency, µM, usual class: inhibitors | actives 0.93% (n = 400,000) | AID 504847
#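 FP read-out; VDR + SRC2-3 coactivator peptide; 23 nl compound by pintool; 2 h RT incubation; reagents held at 4 deg C, protected from light.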
# Vif-A3G inh – inhibitors of Vif-APOBEC3G interaction; Q9HC16; HeLa A3G-eYFP + Vif (tagged APOBEC3G with the HIV-1 protein that degrades it), YFP fluorescence, overnight; Potency, µM (highest dose often 46.1 µM), hits mostly inhibitors; actives 0.076% (n = 410,000); AID 602310; note: nearly all actives have a fitted effect of over 60% in size
#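 Read-out is eYFP fluorescence (Ex 488/Em 500-530) from Vif-expressing HeLa A3G-eYFP cells; more signal means A3G escaped Vif-mediated degradation. Cells plated overnight, compound pinned in, incubated overnight at 37 deg C.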
# TrxR1 substrate – rat thioredoxin reductase 1 substrate activity; O89049; purified TrxR1 substrate turnover, NADPH consumption readout; Potency, µM (highest dose often 114 µM); actives 0.01% (n = 390,000); AID 588456; note: nearly all actives have a fitted effect of over 50% in size
#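 Rat TrxR1, dispensed at 90 nM, was prereduced with 400 uM NADPH (final) for 5 min at ~22 deg C, then incubated with compound 15 min before 400 uM selenite. A first-read NADPH fluorescence drop versus no-compound background flagged substrates.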
# Vif-A3F inh – blocks the Vif interaction with APOBEC3F; HeLa A3F-eYFP + Vif (tagged APOBEC3F with the HIV-1 protein that degrades it), YFP fluorescence increase; Potency, µM (titrated, usually from 46.1 µM); actives 0.2% (n = 390,000); note: nearly all actives have a fitted effect of over 65% in size
#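 Fluorescence increase (Ex 488/Em 500-530) after overnight compound treatment at 37 deg C flags inhibition of Vif-driven A3F-eYFP loss in stable HeLa A3F-eYFP/Vif cells seeded overnight beforehand.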
# USP1 UbRho – USP1-UAF1 deubiquitinase inhibition validated; Potency, µM (series often up to 114 µM), hits mostly inhibitors; shares compounds with VDR inhibitor; Ub-Rhodamine cleavage, fluorescence kinetic read; actives 50% (n = 50)
# VDR confirm – confirmation of human vitamin D receptor inhibitors; Potency, µM, actives largely listed as inhibitors; VDR-coactivator inhibition assay, qHTS confirmation; actives 89% (n = 840); AID 602199; shares compounds with VDR inhibitor
# VDR FP fluor – confirmation of human VDR-coactivator binding inhibitors, fluorescein label; actives 48% (n = 840); AID 602200; Potency, µM (doses to about 57.1 µM), most hits filed as inhibitors; shares compounds with VDR inhibitor; VDR-coactivator binding, fluorescein fluorescence polarization
# VDR bla – confirmation of human vitamin D receptor inhibitors in reporter cells; shares compounds with VDR inhibitor; VDR beta-lactamase reporter cells, FRET ratio; cells co-treated with VDR agonist LG190178; Potency, µM (series often up to 46.1 µM), hits mostly inhibitors; actives 23% (n = 840); AID 602202
# VDR viability – cytotoxic in counter-screen for VDR inhibitors; shares compounds with VDR inhibitor; cytotoxicity counter-screen, cell viability, qHTS; Potency, µM (series often up to 48.3 µM), most hits filed as cytotoxic; actives 18% (n = 840); note: nearly all actives have a fitted effect of over 75% in size
# Hits are given with their value; n = inactive; u = inconclusive; x = no result shown; ! = not active in a repeat; [ ] = remark or other dose. Rows were chosen to be rich in hits. Some 1.8% of all compounds tested hit in one or more screens of this group. Calls come from the whole dose curve; as a rule, active = well fitted curve in the direction sought with a large enough effect; inconclusive = small, poorly fitted or top-dose-only effect, or another doubt; inactive = no such curve, though single readings can be large; an effect the other way counts as inactive or inconclusive.
SMILES,TrxR1 inh,VDR inhibitor,Vif-A3G inh,TrxR1 substrate,Vif-A3F inh,VDR confirm,VDR FP fluor,VDR bla,VDR viability,others
CCOc1ccccc1NC(=O)c1cc2c(=O)[nH]c3ccccc3c2s1,n,n,x,n,x,x,x,x,x,
Cc1cc(C(=O)N/N=C/c2ccncc2)c(C)o1,n[2.29 µM],n,n,n,n,x,x,x,x,
CCCCN1C(=O)C(=Nc2cccc3cnccc23)c2ccccc21,n,50µM,n,n,n,15,u,n,n,
CCCN1CNc2c(c(=O)[nH]c(=S)n2CCc2ccc(Cl)cc2Cl)C1,n,n,x,n,x,x,x,x,x,
COc1ccc(C)cc1NC(=O)CSc1nnc(-c2ccco2)n1N,n,n,n,n,n,x,x,x,x,
Cc1ccc(N/N=C(\C#N)C(=O)c2ccsc2)cc1,n,n,n,n,n,x,x,x,x,
Cc1ccc(C2=NN=C(NC(=O)CSc3nncn3C)SC2)cc1,n,3.2µM,n,n,n,1.1,u,n,u,
CCOc1cc(C(Nc2cc(C)ccn2)c2ccc3cccnc3c2O)ccc1OC (centres undefined),1.3µM,22µM,n,n,u,7.1,3.5µM,n,u,
COc1ccccc1CNc1ncnc2ccc(-c3ccccc3OC)cc12,x,n,x,x,x,x,x,x,x,
Cn1cc(O)nc1NC(=O)Nc1cccc(Cl)c1,x,n,x,x,x,x,x,x,x,
O=C(O)COc1cccc(-c2ocnc2-c2nc(-c3ccccc3)c(-c3ccccc3)o2)c1,x,u,x,x,x,x,x,x,x,USP1 UbRho=59µM
O=C(NC(=S)NCc1ccccc1)c1ccccc1,u,n,n,n,u,x,x,x,x,
CCOC(=O)c1c(-c2ccccc2)csc1NC(=O)c1cc(-c2cccc(OC)c2)on1,n,79µM,n,n,n,22,16µM,n,n,
O=C(/C=C/c1ccnc2ccccc12)c1cccs1,u,u,n,n,n,11,18µM,u,u,
COc1ccc(C(=O)CCc2ccccc2)c(O)c1,n,u,n,n,n,x,x,x,x,
Cc1cccc(N2CCN(C(=O)Cn3c(=O)c4cccn4c4ccc(F)cc43)CC2C)c1 (centres undefined),n[11.4 µM],n,n,n,n,x,x,x,x,
N#CC1=C(S)N(c2ccc(F)cc2)C(c2ccco2)NC1=O (centres undefined),n,u,n,n,n,x,x,x,x,
Cc1ccc2nc(N(CCCN(C)C)C(=O)c3ccc(S(=O)(=O)N(C)C)cc3)sc2c1,n,n,n,n,n,x,x,x,x,
CC1=NOC(=O)/C1=C\c1ccc(-c2cccc(Cl)c2)o1,u,u,u,n,n,x,x,x,x,
CCc1ccc(C(=O)c2cn(Cc3ccccc3)c3cc(OC)c(OC)cc3c2=O)cc1,n,n,n,n,n,x,x,x,x,
CCOC(=O)C(C#N)=C1CCN(Cc2ccccc2)CC1,n[2.29 µM],n,n,n[2.29 µM],n,x,x,x,x,
O=c1[nH]c(/C=C/c2ccccc2)c([N+](=O)[O-])c(=O)[nH]1,n,22.4µM,n,n,n,23.8,u,n,n,
Cc1ccc(Oc2c(C(N)=O)cc([N+](=O)[O-])cc2[N+](=O)[O-])cc1,u,28.2µM,n,n,n,10.6,12.6µM,u,5.62µM,
Oc1ccccc1Nc1nc2ccccc2n2nnnc12,n,n,x,n,x,x,x,x,x,
CCOC(=O)/C(C#N)=C1/C(=O)N(Cc2ccccc2)c2ccccc21,n,28µM,n,n,n,3.4,u,n,n,
SMILES,TrxR1 inh,VDR inhibitor,Vif-A3G inh,TrxR1 substrate,Vif-A3F inh,VDR confirm,VDR FP fluor,VDR bla,VDR viability,others
CCOc1cc(/C=C2\C(=O)ON=C2c2ccccc2)cc(Br)c1O,14.1µM,25.1µM,n,n,n,3.77,n,u,n,
CCOC(=O)C(=CNc1cc(C)nn1-c1ccc(Cl)cc1)C(=O)OCC,n,n,n,n,n,x,x,x,x,
Ic1ccc(N2CCN(Cc3c[nH]c4ncccc34)CC2)cc1,n,u,n,n,n,x,x,x,x,USP1 UbRho=u
CCOc1ccc(C(=O)CC(C(=O)O)N2CCCCC2)cc1 (centres undefined),14µM,40µM,u,n,n,24,u,n,n,
CN1CCC2(CC1)N=C(c1ccc(F)cc1)C(=S)N2C(=O)c1ccc(C(C)(C)C)cc1,u,u,n,n,n,u,u,u,u,
C=C1C(=O)OC2CC1C(O)CC(C)=CCCC(C)=CC(O)CC2C (centres undefined),n[11.4 µM],u,n,n,n,x,x,x,x,
COC(=O)CN1C(=O)CSc2ccc(S(=O)(=O)Nc3ccc(C)c(Cl)c3)cc21,n,n,n,n,n,x,x,x,x,
Cc1nc2ccc(N=NN(C)C)cc2[nH]1,n,50µM,n,n,n,21,u,n,u,
Cn1cnc(S(=O)(=O)N2CCC(C(=O)N3CCN(c4ccc(Cl)cc4)CC3)CC2)c1,n,n,n,n,n,x,x,x,x,
CCOc1ccc(C(=O)N2CCCCCC2)cc1,n,n,n,n,n,x,x,x,x,
CCCC(=O)NCCc1c2n(c3ccc(OC)cc13)CCCc1ccccc1-2,n,n,x,n,x,x,x,x,x,USP1 UbRho=u
O=C(/C=C/c1ccc(O)c(O)c1)c1ccc(S(=O)(=O)N2CCCCCC2)cc1,n,79.4µM,n,n,n,23.8,25.1µM,n,n,
CCOc1ccc(C(Nc2cccnc2)c2cc(Cl)c3cccnc3c2O)cc1 (centres undefined),2.82µM,u,u,n[11.4 µM],n,7.08,u,n,u,
Cc1c(Cc2ccc3c(c2)OCO3)sc(NC(=O)c2cccc3ccccc23)c1C(N)=O,n,u,n,n,n,10,14.1µM,u,n,
O=C(O)COc1ccccc1C(Nc1cccnc1)c1cc(Cl)c2cccnc2c1O (centres undefined),0.562µM,22.4µM,n,n,n,13.4,u,n,n,
COC(=O)c1sc(=S)n(-c2ccccc2OC)c1N,n,n,n,n,n,x,x,x,x,
N#CC1=C(S)N(c2ccccc2)C(c2cccs2)NC1=O (centres undefined),n,u,n,n,n,x,x,x,x,
O=C(O)/C=C/C(=O)c1ccc2c(c1)NC(=O)CO2,2.8µM,22µM,n,n,n,9.5,u,n,n,
COc1ccc(OC)c2c1C(=O)C(Cl)=C(Cl)C2=O,0.16µM,22µM,n,n,n,8.4,u,1.6µM,5.2µM,
CC1=NOC(=O)/C1=C\c1ccc(-c2ccccc2Br)o1,u,13µM,n,n,n,9.5,u,u,u,
CCN(CC)CCCOc1cc2nc(N3CCCN(C)CC3)nc(NC3CCN(C)CC3)c2cc1OC,n,x,n,n,x,x,x,x,x,
O=c1cc(-c2ccc(O)cc2)oc2cc(OC3OC(CO)C(O)C(O)C3O)c(C3OC(CO)C(O)C(O)C3O)c(O)c12 (centres undefined),x,n,x,x,x,x,x,x,x,
